# Results taken from PubChem BioAssay (NCATS).
# Several values for one entry are separate records, joined by “and”; a condition that tells them apart may be missing. Equal values may be shown once. Unmarked numbers belong to inactive results. Inconclusive results are not listed. Activity calls are given as the source filed them. Unless noted, calls come from the whole dose curve; as a rule, active = well fitted curve in either direction with a large enough effect (not every such curve was filed as active); inconclusive = small, poorly fitted or top-dose-only effect, or another doubt; inactive = flat fitted curve, though single readings scatter.
# What was measured:
# [1] = molecular target: Glucocorticoid receptor (Homo sapiens) (UniProt P04150); experiment: GR-GFP Redistribution (AID 450;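 active = compounds whose dose series gives a full or clear partial fitted curve of increased nuclear translocation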; note: potency is the fitted concentration of half-maximal effect); conditions: U2OS GR-GFP nuclear translocation, laser cytometry, 2 h
# [2] = AP1 Signaling Pathway (AID 357); conditions: ME-180 AP-1-bla reporter, EGF-induced, beta-lactamase ratio, 5 h; at 17.2 µM (top of the series);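 note: ME-180 reporter cells stimulated with EGF at its EC50 level; % is set by controls: 0 for no effect and ±100 for the full control effect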
# Outline: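 A ratiometric CCF4 readout (405 nm excitation; 460 and 530 nm emission) quantified AP-1-driven beta-lactamase in ME-180 cells after 5 h with compound and EC50 EGF; AC50 values were derived for activators and inhibitors.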
# [3] = Cell Viability - BJ (AID 421; calls by dose curve;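 note: potency is the fitted concentration of half-maximal effect; cells exposed to compound for 40 hours at 37 °C before readout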); conditions: BJ fibroblast viability, qHTS
# Outline: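 Luminescent ATP signal (CellTiter-Glo, 20 min at room temperature) served as the read-out of viable BJ cells after 40 hours of compound treatment. Responses were scaled between DMSO and 100 uM tamoxifen, and AC50 values were obtained by Hill modeling.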
# [4] = Cell Viability - Jurkat (AID 426;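 active = dose-dependent loss of cell ATP signal giving a full or clear fitted curve, ranked by lower potency value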; note: potency is the fitted concentration of half-maximal effect); conditions: qHTS
# Outline: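 Seed 5000 Jurkat E6-1 cells/well; add compound; incubate 40 hr at 37 °C; add CellTiter-Glo; wait 20 min at room temperature; read luminescence. Fit concentration-response with Hill equation for AC50.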
# [5] = Cell Viability - Hek293 (AID 427;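 active = compounds whose dose-response curve shows a full or clear partial loss of cell viability, called from curve shape rather than a numeric limit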;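 note: potency is the fitted concentration of half-maximal effect; cells exposed to compound for 40 hours at 37 °C before reading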); conditions: qHTS
# Outline: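 Luminescent ATP read-out (CellTiter-Glo, 20 min RT) after 40 hr compound exposure at 37 °C in complete medium. Signal normalized to DMSO (basal) and 100 uM tamoxifen (100% inhibition); concentration-response fitted with the standard Hill equation to give AC50.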
# [6] = Cell Viability - HepG2 (AID 433; calls by dose curve;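 note: potency is the fitted concentration of half-maximal effect; potency for ATP loss meaning cytotoxicity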); conditions: qHTS
# Outline: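 Read-out is luciferase-based quantitation of cellular ATP as a measure of viable HepG2 cells after 40 h treatment at 37 °C. Signal decrease is scaled between DMSO-only and 100 uM tamoxifen controls, with AC50 fitted by the Hill equation.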
# [7] = Cell Viability - MRC5 (AID 434; calls by dose curve;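 note: potency is the fitted concentration of half-maximal effect; potency reflects cytotoxicity seen as loss of intracellular ATP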); conditions: MRC5 lung fibroblast viability, qHTS
# Outline: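 MRC5 normal human lung fibroblasts, 1500 cells/well, exposed to compound for 40 hr at 37 C. Cellular ATP was read by CellTiter-Glo luminescence; data normalized to DMSO and 100 uM tamoxifen, with AC50 from Hill fits.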
# [8] = Cell Viability - SK-N-SH (AID 435; calls by dose curve;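 note: potency is the fitted concentration of half-maximal effect; compound exposure lasted 40 h at 37 °C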); conditions: SK-N-SH neuroblastoma cell viability qHTS
# Outline: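 Luminescent ATP signal served as the viability read-out after 40 hours of compound treatment of human neuroblastoma SK-N-SH cells. Concentration-response data, scaled between DMSO and 100 uM tamoxifen, gave AC50 values by standard Hill modeling.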
# [9] = molecular target: Mitogen-activated protein kinase 10 (Mus musculus) (UniProt Q61831); experiment: JNK3 AlphaScreen Assay (AID 530); conditions: JNK3 lysate, c-Jun phosphorylation; series mostly up to 57.1 µM;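 note: kinase came from lysate of stimulated human HepG2 cells; signal reports phosphorylation of biotinylated GST-cJun 1-79 at Ser73 with 10 µM ATP; % is set by controls: 0 for no effect and ±100 for the full control effect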
# Outline: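 qHTS format: compounds tested as titrations against IL-1beta/TNF-alpha-activated HepG2 lysate JNK3 with biotin-GST-cJun substrate and 10 uM ATP at room temperature. Loss of anti-phospho-cJun AlphaScreen signal indicates inhibition.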
# [10] = Cell Viability - N2a (AID 540; active = well fitted curve in the direction sought with a large enough effect; an effect the other way counts as inactive or inconclusive; note: nearly all actives have a fitted effect of over 45% in size; note: potency is the fitted concentration of half-maximal effect;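 for activity change, negative = cytotoxicity: plate controls were DMSO alone for no effect and tamoxifen control for full effect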); conditions: N2a mouse neuroblastoma cell viability; activity change, negative = cytotoxicity: at 92.2 µM (top of the series)
# Outline: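 First, 1500 N2a cells per well incubate 5 hr at 37 °C; next, compounds are added and incubated 40 hr at 37 °C; finally CellTiter-Glo is added and luminescence read after 20 min, with AC50 derived by Hill modeling.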
# [11] = Cell Viability - NIH 3T3 (AID 541; active = well fitted curve in the direction sought with a large enough effect; an effect the other way counts as inactive or inconclusive;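 note: plate controls were DMSO alone for no effect and tamoxifen positive control for full effect; nearly all actives have a fitted effect of over 25% in size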); conditions: NIH 3T3 cell viability, qHTS; activity change, negative = cytotoxicity: at 92.2 µM (top of the series)
# Outline: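 AC50 values reflect concentration-dependent loss of intracellular ATP in NIH 3T3 cells after 40 hr treatment in complete culture medium, quantified by luciferase-based luminescence.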
# [12] = Cell Viability - HUV-EC-C (AID 542; active = well fitted curve in the direction sought with a large enough effect; an effect the other way counts as inactive or inconclusive; note: nearly all actives have a fitted effect of over 35% in size; note: potency is the fitted concentration of half-maximal effect); conditions: HUV-EC-C endothelial cell viability, qHTS; series mostly up to 92.2 µM
# Outline: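 Decrease in cellular ATP, quantified by luciferase luminescence, reflects toxicity in normal human vascular endothelial HUV-EC-C cells given compound for 40 hr in complete culture medium. Values are AC50s from concentration-response curves.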
# [13] = Cell Viability - H-4-II-E (AID 543; active = well fitted curve in the direction sought with a large enough effect; an effect the other way counts as inactive or inconclusive; note: nearly all actives have a fitted effect of over 35% in size; note: potency is the fitted concentration of half-maximal effect); conditions: H-4-II-E rat hepatoma viability; series mostly up to 92.2 µM
# Outline: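 Here, cytotoxicity is measured in the rat hepatoma line H-4-II-E as loss of intracellular ATP after 40 hr compound treatment, detected by luciferase luminescence.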
# [14] = Cell Viability - SH-SY5Y (AID 544; active = well fitted curve in the direction sought with a large enough effect; an effect the other way counts as inactive or inconclusive; note: nearly all actives have a fitted effect of over 55% in size; note: potency is the fitted concentration of half-maximal effect); conditions: SH-SY5Y neuroblastoma cell viability; series mostly up to 92.2 µM
# Outline: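 Cytotoxicity is scored as a concentration-dependent fall in intracellular ATP in human SH-SY5Y cells treated 40 hr in complete culture medium. Potency is expressed as AC50 from a Hill equation fit.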
# [15] = Cell Viability - Renal Proximal Tubule (AID 545; active = well fitted curve in the direction sought with a large enough effect; an effect the other way counts as inactive or inconclusive; note: nearly all actives have a fitted effect of over 40% in size; note: potency is the fitted concentration of half-maximal effect;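 for activity change, negative = cytotoxicity: 0% = DMSO only and -100% = 100 µM tamoxifen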); conditions: renal proximal tubule cells viability, primary cells of rat origin; series mostly up to 91.7 µM
# Outline: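 Luminescent ATP signal (CellTiter-Glo) served as the viability read-out after 40 hr compound exposure of freshly isolated rat proximal tubule cells at 37 °C. Concentration-dependent ATP loss was fitted with the Hill equation to give AC50.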
# [16] = NFAT Signaling Pathway (AID 444); conditions: Jurkat NFAT-bla M1, carbachol, beta-lactamase ratio, 5 h; at 17.2 µM (top of the series);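 note: carbachol stimulus at about its EC50 of 1 µM final; % is set by controls: 0 for no effect and ±100 for the full control effect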
# Outline: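 Jurkat cells with NFAT-driven β-lactamase reporter and co-expressed M1 receptor, stimulated with carbachol (final 1 uM, ~EC50), compound titration, 5 h at 37 °C. CCF4 loaded 1 h at RT; 460/530 nm ratio gave %activity and AC50.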
# [17] = Stat Signaling Pathway (AID 446); conditions: ME-180 SIE beta-lactamase reporter, IL-6 stimulated, 5 h;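 note: ME-180 cervical cancer cells given 40 pM IL-6 alongside compound; SIE-controlled beta-lactamase reporter measured as 460/530 nm FRET emission ratio; % is set by controls: 0 for no effect and ±100 for the full control effect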
# Outline: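 ME-180 SIE-bla cells; overnight plating; cpd + IL-6 40 pM, 5 h, 37 C; LiveBLAzer 2.5 h RT; 460/530 nm emission ratio. Normalized to 300 pM IL-6 and 125 nM JAK inhibitor controls.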
# [18] = molecular target: Cytochrome P450 1A2 (Homo sapiens) (UniProt P05177); experiment: p450-cyp1a2 (AID 410; calls by dose curve; note: potency is the fitted concentration of half-maximal effect;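 for activity change, negative = inhibition: -100% = full effect of reference inhibitor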); conditions: recombinant CYP1A2, luciferin-ME demethylation, luminescence; series mostly up to 25.6 µM
# Outline: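 Inhibition was calculated relative to 57 uM furafylline (full inhibition). The reaction used human CYP1A2 at 20nM with Luciferin-ME at its Km, 100uM, driven by an NADPH-regenerating system for 60 min at room temperature.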
# [19] = molecular target: Glucocorticoid receptor (Homo sapiens) (UniProt P04150); experiment: GR-EFC Redistribution (AID 451; calls by dose curve; note: potency is the fitted concentration of half-maximal effect); conditions: CHO-K1 GR-EFC translocation, beta-gal luminescence, 2 h
# Outline: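 CHO-K1 cells expressing nuclear EA and GR-ED fragments of b-gal; compounds titrated up to 46 uM final, 2 h at 37 C. GR nuclear translocation read as complemented b-gal luminescence after 1 h RT detection.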
# Chain of Glucocorticoid receptor (Homo sapiens) (P04150 whole entry, looked up, the tested form may be a part): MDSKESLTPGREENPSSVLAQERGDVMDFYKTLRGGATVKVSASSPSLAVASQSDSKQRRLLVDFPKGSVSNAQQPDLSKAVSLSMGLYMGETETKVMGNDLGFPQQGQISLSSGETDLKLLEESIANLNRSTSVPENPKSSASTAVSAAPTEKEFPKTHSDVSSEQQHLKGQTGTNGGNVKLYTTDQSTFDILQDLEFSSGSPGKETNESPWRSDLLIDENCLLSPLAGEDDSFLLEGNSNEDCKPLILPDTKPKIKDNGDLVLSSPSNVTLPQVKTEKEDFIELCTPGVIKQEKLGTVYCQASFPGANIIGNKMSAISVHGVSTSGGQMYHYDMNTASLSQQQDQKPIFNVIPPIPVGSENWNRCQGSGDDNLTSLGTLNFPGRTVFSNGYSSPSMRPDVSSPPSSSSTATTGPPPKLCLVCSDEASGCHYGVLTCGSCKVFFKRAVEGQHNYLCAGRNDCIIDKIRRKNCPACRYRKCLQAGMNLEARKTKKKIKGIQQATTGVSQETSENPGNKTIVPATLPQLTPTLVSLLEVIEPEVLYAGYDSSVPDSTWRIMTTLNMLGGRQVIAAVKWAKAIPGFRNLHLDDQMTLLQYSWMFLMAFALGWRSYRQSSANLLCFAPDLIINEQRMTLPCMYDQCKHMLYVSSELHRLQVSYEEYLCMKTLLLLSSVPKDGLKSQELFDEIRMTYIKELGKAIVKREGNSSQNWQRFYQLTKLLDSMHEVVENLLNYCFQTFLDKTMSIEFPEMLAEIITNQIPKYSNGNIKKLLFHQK
# Chain of Cytochrome P450 1A2 (Homo sapiens) (P05177 whole entry, looked up): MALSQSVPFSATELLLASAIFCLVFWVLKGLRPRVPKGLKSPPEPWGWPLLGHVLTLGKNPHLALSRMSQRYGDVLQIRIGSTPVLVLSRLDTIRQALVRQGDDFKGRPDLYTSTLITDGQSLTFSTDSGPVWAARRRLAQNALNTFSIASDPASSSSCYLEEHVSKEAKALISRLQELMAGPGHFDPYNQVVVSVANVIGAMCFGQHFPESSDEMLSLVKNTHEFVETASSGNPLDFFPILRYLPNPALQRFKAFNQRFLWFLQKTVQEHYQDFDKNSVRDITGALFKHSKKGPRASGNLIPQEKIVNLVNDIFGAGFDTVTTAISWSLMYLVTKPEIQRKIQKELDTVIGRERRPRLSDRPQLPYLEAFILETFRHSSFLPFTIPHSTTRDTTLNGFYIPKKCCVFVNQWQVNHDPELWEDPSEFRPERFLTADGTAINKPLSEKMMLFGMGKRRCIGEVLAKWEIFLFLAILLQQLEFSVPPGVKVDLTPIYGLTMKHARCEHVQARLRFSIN
smiles,measurement,setting,value
CN(C)CCN(Cc1ccccc1)c1ccccn1,Potency,[1],> 20.6 µM
CC1=C(/C=C/C(C)=C/C=C/C(C)=C/C(=O)O)C(C)(C)CCC1,"activity change, negative = inhibition",[2],-14.6%
same,Potency,[1],> 20.6 µM
Cc1cc2nc3c(=O)[nH]c(=O)nc-3n(C[C@H](O)[C@H](O)[C@H](O)CO)c2cc1C,Potency,[3],> 92 µM
same,Potency,[4],> 92 µM
same,Potency,[5],> 92 µM
same,Potency,[6],> 92 µM
same,Potency,[7],> 92 µM
same,Potency,[8],> 92 µM
same,Potency,[9],inactive
same,"activity change, negative = cytotoxicity",[10],0.316%
same,Potency,[11],inactive
same,Potency,[12],inactive
same,Potency,[13],inactive
same,Potency,[14],inactive
same,Potency,[15],inactive
CC(CN1c2ccccc2Sc2ccccc21)N(C)C (stereo unspecified),"activity change, negative = inhibition",[16],-73.5% (active)
same,"activity, negative = inhibition",[17]; at 17.2 µM (top of the series),-1.09%
O=C(CCCN1CCN(c2ccccn2)CC1)c1ccc(F)cc1,"activity change, negative = inhibition",[2],7.66%
same,"activity, negative = inhibition",[17]; at 17.2 µM (top of the series),-8.71%
same,Potency,[9],inactive
NC(=O)N/N=C/c1ccc([N+](=O)[O-])o1,Potency,[3],> 92 µM
same,Potency,[7],> 92 µM
same,Potency,[8],> 92 µM
same,Potency,[9],inactive
same,Potency,[10],31.6 µM (active)
same,"activity change, negative = cytotoxicity",[11],-81.4% (active)
same,Potency,[12],inactive
same,Potency,[13],31.6 µM (active)
same,Potency,[14],inactive
same,Potency,[15],inactive
CN(C)CCC=C1c2ccccc2CCc2ccccc21,Potency,[18],15.8 µM (active)
same,"activity change, negative = inhibition",[16],-80% (active)
same,"activity, negative = inhibition",[17]; at 17.2 µM (top of the series),-2.52% and 2.81%
same,"activity, negative = inhibition",[17]; at 38 µM (top of the series),28.3%
same,Potency,[1],> 46 µM and > 20.6 µM
same,Potency,[19],> 46 µM and > 20.6 µM
same,Potency,[9],inactive
CC[C@H]1CN2CCc3cc(OC)c(OC)cc3[C@@H]2C[C@@H]1C[C@H]1NCCc2cc(OC)c(OC)cc21,"activity change, negative = inhibition",[2],-119% (active)
same,"activity change, negative = inhibition",[16],-131% (active)
same,"activity, negative = inhibition",[17]; at 17.2 µM (top of the series),-96.7% (active)
same,Potency,[1],> 20.6 µM
Cc1c(O)cccc1C(=O)N[C@@H](CSc1ccccc1)[C@H](O)CN1C[C@H]2CCCC[C@H]2C[C@H]1C(=O)NC(C)(C)C,Potency,[3],25.2 µM (active)
same,Potency,[4],31.8 µM (active)
same,Potency,[5],24.4 µM (active)
same,Potency,[6],24.6 µM (active)
same,Potency,[7],31.7 µM (active)
same,Potency,[8],24.5 µM (active)
same,Potency,[9],inactive
same,"activity change, negative = cytotoxicity",[10],-108% (active)
same,Potency,[12],31.6 µM (active)
same,Potency,[13],31.6 µM (active)
same,Potency,[14],1.26 µM (active)
same,Potency,[15],31.6 µM (active)
CCC(=O)c1ccc(O)cc1,"activity change, negative = inhibition",[2],-4.26%
same,"activity change, negative = inhibition",[16],-1.37%
same,"activity, negative = inhibition",[17]; at 17.2 µM (top of the series),-0.905%
same,Potency,[1],> 20.6 µM
Cn1cc[nH]c1=S,"activity change, negative = inhibition",[2],-7.08%
same,"activity change, negative = inhibition",[16],-4.58%
same,"activity, negative = inhibition",[17]; at 17.2 µM (top of the series),-3.77%
same,Potency,[9],inactive
O=c1cc(CO)occ1O,Potency,[18],inactive
same,Potency,[1],> 46 µM
same,Potency,[19],> 46 µM
same,Potency,[9],inactive
